DT40 TDP1 no CPT – qHTS for Inhibitors of human tyrosyl-DNA phosphodiesterase 1 (TDP1): qHTS in cells in absence of CPT; AID 686978, 2013; DT40 Tdp1-/- hTDP1 cells, no CPT, ATP luminescence, 48 h; 420,000 compounds, 15% hits; Potency, µM (highest dose often 46.2 µM), without a hit: at the highest dose activity change, negative = growth inhibition, usual class: inhibitors; note: potency is the fitted concentration of half-maximal effect; % is set by controls: 0 for no effect and ±100 for the full control effect; nearly all actives have a fitted effect of over 55% in size
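Camptothecin absent (DMSO only). Human TDP1-complemented DT40 knockout cells, 400 cells/well, 37 °C for minimum 48 hr; ATP measured via CellTiter-Glo, 30 min dark incubation, luminescence.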
IL-1B inflam inh – inhibitors of inflammasome signaling (IL-1 beta secretion) | THP-1 LPS/ATP IL-1B secretion, AlphaLISA, 16 h; stronger effect = lower value | activity change, % at 57.5 µM | 360,000 compounds, 4.7% hits | AID 743279; in the data active = activity change below about -50%; inconclusive = mostly about -30% to -49%; note: % is set by controls: 0 for no effect and ±100 for the full control effect
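THP-1 cells pretreated 1 hr with compounds (up to 57.5 uM final), then stimulated with LPS (250 ng/mL final) plus ATP (1.25 mM final); secreted IL-1B measured by AlphaLISA after 16 hr, decreased signal indicating inhibition.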
SW480 rerep – inducers of DNA re-replication in SW480 colon cancer cells; AID 624297; Potency, µM (highest dose often 46.1 µM), inactives show at the highest dose re-replication activation, most hits filed as activators; SW480 DNA re-replication, Hoechst DNA content imaging, 48 h; 340,000 compounds, 1.8% hits; note: potency is the fitted concentration of half-maximal effect; % of control where 0% means no effect; nearly all actives have a fitted effect of over 55% in size
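First, 250 cells per well were seeded. Next, compound or vehicle (23 nL) was pinned in, plates sat 48 hr at 37 C. Finally Hoechst was added for 40 min before fluorescence scanning.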
TDP1 cell CPT – growth inhibition of DT40 Tdp1-/-;hTDP1 cells with camptothecin (screen for TDP1 inhibitors) | chicken DT40 Tdp1-/-;hTDP1 cells + 20 nM CPT, ATP luminescence, 48 h | Potency, µM (doses to about 46.2 µM), for the others: top-dose activity change, negative = growth inhibition, actives largely listed as inhibitors | 420,000 compounds, 12% hits | AID 686979; note: potency is the fitted concentration of half-maximal effect; % is set by controls: 0 for no effect and ±100 for the full control effect; nearly all actives have a fitted effect of over 55% in size
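Chicken DT40 Tdp1-/- cells stably complemented with human TDP1 were seeded at 400 cells/well in medium containing 20 nM camptothecin, exposed to pin-transferred compounds, and grown at 37 °C for at least 48 hr. Viability was read as ATP luminescence.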
BCR signal inh – blocks chronic active B-cell receptor signaling; ABC-DLBCL IkBa-CBG/CBR reporter, luminescence ratio, 4 h; 340,000 compounds, 0.05% hits; Potency, µM (top dose mostly 46.1 µM), without a hit: top-dose activity change, negative = inhibition, usual class: inhibitors; AID 493014; active = well fitted inhibition curve with a large enough effect in the signal ratio, with a control signal flat, not every such curve was filed as active; inconclusive = small, poorly fitted or top-dose-only effect, or effect the other way, or a change in a side signal; the % refers to the signal ratio;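 note: potency is the fitted concentration of half-maximal effect; plate controls were basal doxycycline-induced cells for no effect and cells given 10 µM MG132 for full effect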
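TMD8 human ABC-DLBCL cells with doxycycline-inducible IκBα–green luciferase fusion and unfused red luciferase, in 0.5% FBS medium; compounds up to 46 uM, 4 h at 37C. Green/red luminescence ratio, filter-overlap corrected, fitted to concentration-response curves.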
MCF10A rereplic – induces DNA re-replication in MCF 10a normal breast cells; MCF 10A DNA re-replication, Hoechst nuclear intensity, 48 h; Potency, µM (highest dose often 46.1 µM), inactives show top-dose activity, positive = re-replication, actives largely listed as activators; 350,000 compounds, 2.9% hits; AID 624296; note: potency is the fitted concentration of half-maximal effect; % of control where 0% means no effect; nearly all actives have a fitted effect of over 50% in size
The depositor's hits bear a star; ? = inconclusive; nt = no result given; ! = a repeat was not active; [ ] = dose if it differs, or a comment. The list is not random: actives were taken first. Their share in the collection is about 19%. Unless noted, calls come from the whole dose curve; as a rule, active = well fitted curve in the direction sought with a large enough effect; inconclusive = small, poorly fitted or top-dose-only effect, or another doubt; inactive = no such curve, though single readings can be large; an effect the other way counts as inactive or inconclusive.

SMILES	DT40 TDP1 no CPT	IL-1B inflam inh	SW480 rerep	TDP1 cell CPT	BCR signal inh	MCF10A rereplic
Cc1cc(OCCN2CC2)c2ccccc2n1	nt	nt	nt	nt	-5%	nt
CC1=C2CC3C(CC=C4C[C@@H](O)CC[C@@]43C)[C@@H]2CC[C@]12O[C@@H]1C[C@H](C)CN[C@H]1[C@H]2C (some centres not stated)	-4%	nt	nt	12%	nt	nt
COc1ccc(-n2c(CN3CCOCC3)nc3ccccc3c2=O)c(OC)c1	?	-5	-3%	?	0%	0%
COC(=O)C1=C(c2ccc(C(C)=O)cc2)C[C@@H]2CC[C@H]1N2C(=O)N1CCCC1	?	25	-11%	?	0%	?
CC(C)c1ccccc1OCC(=O)N1CCCN(C)CC1	13%	-20	?	24%	1%	23%
Nc1ccc([N+](=O)[O-])cc1O	22µM*	nt	nt	24µM*	nt	nt
CCOC(=O)[C@]12Cc3cc(C)ccc3[C@H]1N(C1CCCCC1)C(=O)c1ccccc12	2.9µM*	-111*	nt	2.3µM*	nt	nt
CC(C)CN1CCCC2(CCN(C(=O)c3ccncc3)CC2)C1	1%	nt	nt	2%	nt	nt
CCCCn1c(O)c(C(=O)/C=C/c2ccc3c(c2)OCO3)c(=O)[nH]c1=O	?	-73*	?	?	?	?
COc1cccc(-n2cnc3scc(-c4cccs4)c3c2=O)c1	?	-64*	-3%	?	0%	8%
N#Cc1nc(-c2ccc(OCc3ccccc3)cc2)oc1NCCCn1ccnc1	21µM*	?	-27%	?	?	-2%
CCOC(=O)C1(c2ccccc2)CCN(CCC(=O)Nc2ccc(OC)cc2)CC1	?	-15	nt	?	nt	nt
Cc1cccc(-n2nc(C)c3c2NC(=O)CSC3c2ccccc2Cl)c1 (configuration not stated)	21µM*	nt	nt	?	nt	nt
O=c1c2ccccc2nc(/C=C\c2ccc(F)cc2)n1-c1ccccc1F	?	nt	nt	23µM*	?	nt
COc1cc([N+](=O)[O-])cc([N+](=O)[O-])c1N	-20%	nt	nt	-5%	nt	nt
CC(=O)O[C@H]1C(=O)[C@@]2(C)C([C@H](OC(=O)c3ccccc3)[C@]3(O)C[C@H](OC(=O)[C@H](O)[C@@H](NC(=O)Cc4ccccc4)c4ccccc4)C(C)=C1C3(C)C)[C@]1(OC(C)=O)CO[C@@H]1C[C@@H]2O (some centres not stated)	0.18µM*	-5	4.6µM*	0.18µM*	-7%	?
Cc1cccc(C2CC(=O)Oc3c2c(=O)oc2ccccc32)c1 (configuration not stated)	-3%	nt	nt	-13%	nt	nt
O=c1c2ccccc2nc(/C=C/c2ccccc2F)n1-c1ccccc1O	-23%	-87*	?	-45%	?	32%
CC(C)(C)n1ncc2c(=O)n(Cc3cccc(Cn4cnc5c(cnn5C(C)(C)C)c4=O)c3F)cnc21	nt	nt	3%[9.22 µM]	nt	2%	-12%
CC(C)OP(=O)(Oc1ccc(C(O)C(Cl)(Cl)Cl)cc1)OC(C)C (configuration not stated)	18µM*	8	-6%	?	-9%	-6%
NC(CO)Cc1ccccc1 (configuration not stated)	-21%	nt	nt	-7%	nt	nt
CCCCNC(=O)c1c(N)n(CCCOC)c2nc3ccccc3nc12	?	?	2.1µM*	?	?	10µM*
CC(C)=CCc1c(O)cc2c(c1O)C(=O)CC(c1ccc(O)cc1)O2 (configuration not stated)	23µM*	26	1%	16µM*	?	?
Cc1sc2ncnc(N3CCN(S(=O)(=O)c4ccc(Br)cc4)CC3)c2c1C	12µM*	-12	-8%	13µM*	nt	3%
CCOC(=O)C1(c2ccccc2)CCN(CCC(=O)Nc2cccc(Br)c2)CC1	?	-101*	-451%	?	?	?
SMILES	DT40 TDP1 no CPT	IL-1B inflam inh	SW480 rerep	TDP1 cell CPT	BCR signal inh	MCF10A rereplic
CN1C(=O)/C(=C/c2ccc(Cl)s2)C(=O)NC1=S	9.2µM*	-97*	?	7.3µM*	2%	?
C[C@H]1C(=O)O[C@@H]2CCN3CC=C(COC(=O)[C@](C)(O)[C@]1(C)O)[C@H]23	?	4	5%	12µM*!	-1%	?
O=C(CN1CCN(C(=O)CNC(=O)c2ccc(-c3ccccc3)cc2)CC1)Nc1ccccc1Cl	13µM*	?	nt	13µM*	nt	nt
CCc1ccc(NC(=O)c2cccn(Cc3cccc([N+](=O)[O-])c3)c2=O)cc1	21µM*	nt	nt	-19%	6%	nt
O=C(COc1ccc(Br)cc1)N1CCN(Cc2c[nH]c3ccccc23)CC1	2.3µM*	?	?	1.3µM*	10%	?
CCc1cccc(C)c1N(C(=O)CCl)C(C)COC (configuration not stated)	-17%	nt	nt	?	nt	nt
CCOC(=O)[C@]12Cc3cc(C)ccc3[C@H]1N(Cc1ccccc1)C(=O)c1cc(OC)ccc12	21µM*	-96*	nt	?	nt	nt
COc1ccc(NC(=O)Nc2ccc3c(c2)C(=O)N([C@H](C)CO)C[C@H](C)[C@@H](CN(C)S(=O)(=O)c2ccc(F)cc2)O3)cc1	?	-4	15%	?	8%	12%
Cc1ccc(-n2nc(C)cc2NC(=O)COc2cc(C)cc3oc(=O)c4c(c23)CCC4)cc1	29µM*	-2	1%	?	4%	-2%
Nc1cc(SCc2ccc(Cl)cc2Cl)ncn1	?	-27	-20%	-7%	nt	-13%
O=C(O)c1ccccc1NS(=O)(=O)c1cccc(N=Nc2c(O)[nH]c(=S)[nH]c2=O)c1	-14%	1	-26%	-6%	4%	-14%
C=C(C)c1cc2cc(C(C)=O)c(O)cc2o1	-4%[9.04 µM]	nt	nt	9%[9.04 µM]	nt	nt
CC(C)[C@]12CC(=O)[C@H](C)[C@H]1C2	-11%	13	-7%	5%	2%	-4%
O=c1c2ccccc2nc(Cc2ccccc2)n1-c1ccc(O)cc1	?	-21	-2%	?	-4%	17%
O=S(=O)(c1ccc(Cl)cc1)N1Cc2ccccc2-n2nncc2C1	?	46	nt	?	nt	nt

Screens: PubChem, National Center for Advancing Translational Sciences (NCATS)
